Source: PubChem BioAssay
ssDAF-12 act – S. stercoralis DAF-12 activation, primary screen; HEK293 ssDAF-12/GRIP1 lit1-tk-luc reporter, luminescence; % of 3 µM dafachronic acid response; activation, % at 6.8 µM; 370,000 compounds, 1% hits;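 active means activation above the mean over all tested compounds plus 3 SD, cut at about 0.9% in these data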;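 further: 0% = DMSO-only wells and 100% = 3 µM delta7-dafachronic acid wells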
hgDAF-12 ag – agonists of H. glycines DAF-12 nuclear receptor; activation, % at 6.8 µM; 370,000 compounds, 1.8% hits; HEK293 GAL4-hgDAF12 UAS-luciferase reporter, agonist luminescence; normalized to butyrate control; AID 687014;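 active means activation above a cutoff set at the mean of all screened compounds plus 3 SD, cut at about 10% in these data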;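 further: 0% = DMSO wells and 100% = sodium butyrate wells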
DAX1 inh-1 – NR0B1 (DAX1) inhibition; HEK293 Gal4-DAX1 luciferase reporter, luminescence; inhibition, % at 6.75 µM; 340,000 compounds, 0.99% hits; AID 504766;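 active means inhibition above the mean over all tested compounds plus 3 SD, cut at about 4.2% in these data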;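 further: 0% = DAX1-transfected cells with DMSO and 100% = empty-vector control cells with DMSO; inhibition shows as a rise in luminescence from relieved DAX1 repression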
Target sequence (P51843 207-470 limits assumed): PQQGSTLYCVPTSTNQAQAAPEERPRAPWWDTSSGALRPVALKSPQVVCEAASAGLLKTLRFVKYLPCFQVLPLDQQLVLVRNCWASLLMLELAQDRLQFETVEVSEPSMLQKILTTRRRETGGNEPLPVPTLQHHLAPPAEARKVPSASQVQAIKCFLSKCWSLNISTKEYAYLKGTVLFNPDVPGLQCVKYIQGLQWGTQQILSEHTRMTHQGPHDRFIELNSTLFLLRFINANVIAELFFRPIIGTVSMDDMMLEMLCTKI
SMARCA2 act – increases SMARCA2 function in MMTV reporter cells | activation, % at 9.1 µM | MG213 cells, MMTV-luciferase reporter, dexamethasone, overnight | 370,000 compounds, 1% hits; in the data active means activation above about 7.8%;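 further: 0% = vehicle wells and 100% = reference activator wells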
hcDAF-12 act – activators of H. contortus DAF-12 nuclear receptor | 370,000 compounds, 1.4% hits | activation, % at 6.8 µM | AID 652067 | HEK293 hcDAF-12 lit1-tk-luc reporter, luminescence; 0% DMSO, 100% Δ7-dafachronic acid;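 active means activation above the mean of all tested compounds plus 3 SD, cut at about 5.5% in these data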;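 further: 100% = response to 3 µM Δ7-dafachronic acid high control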
DAX1 inh-2 – blocks DAX1 repression of SF-1 activated StAR promoter. HEK293T StAR-luciferase reporter, SF-1/DAX-1 repression relief. inhibition, % at 6.8 µM. 370,000 compounds, 1.1% hits;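 active means inhibition above the mean over all tested compounds plus 3 SD, cut at about 3.6% in these data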;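 further: 0% = DAX-1 cells with DMSO and 100% = cells lacking DAX-1 with DMSO; higher inhibition means more luminescence from relief of DAX-1 repression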
Active calls of the source: *; . = no result given. Compounds with a hit are over-represented: about 4.8% of the library has one in this group of screens.

SMILES	ssDAF-12 act	hgDAF-12 ag	DAX1 inh-1	SMARCA2 act	hcDAF-12 act	DAX1 inh-2
Cc1cccc(-c2ccc3c(c2)C2CC3CCN2Cc2ccc3c(c2)OCO3)c1 (stereo not drawn)	0	0	-1	-5	-1	4.0*
COCCNC(=O)CSc1ccccc1C(=O)NCC1CCCCC1	-1	-1	6.6*	-4	1	0
O=C(NCc1ccccc1)C(c1ccc(-c2ccccc2)cc1)n1c(=O)c(-c2ccco2)nc2ccccc21 (stereo not drawn)	1.3*	2	.	0	2	0
Cc1ccccc1C(=O)NC1CCCCN(Cc2cccc(Cl)c2)C1=O (stereo not drawn)	1.0*	2	.	-2	-3	-1
O=C(N=C1N=C2C=CC=CN2Cc2ccccc21)c1ccc(S(=O)(=O)N2CCCC2)cc1	-2	8	2	3	3	1
CCOC(=O)C/C(C)=N\Nc1nc(-c2ccccc2)cs1	1.7*	2	-1	1	1	1
CNC(=O)c1ccsc1NC(=O)CS(=O)(=O)c1ccccc1	-1	-1	-1	0	-1	1
O=C(c1cccs1)C1CCN(c2ncnc3sccc23)CC1	-3	-10	.	.	-6	.
O=C(Nc1cccc(-c2nc3ncccc3o2)c1)c1cc2ccccc2o1	-1	-1	-2	3	-2	-1
O=c1c2ccccc2oc2cc(C#CC3(O)CCCCC3)ccc12	-3	-12	-3	-5	-4	-1
COc1cccc(C(=O)NCc2ccc3c(c2)OCO3)c1OC	-1	-2	0	-2	-2	0
COCCCNc1nc2c(c(=O)[nH]c(=O)n2C)n1CCCc1ccccc1	-1	1	0	7.9*	-1	-1
Cc1ccc(NC(=O)N2CCCCCC2)cc1	-1	5	2	2	6	3.9*
C[C@H](CO)N1C[C@H](C)[C@H](CN(C)C(=O)C2CC2)OCc2cnnn2CCCC1=O	-1	1	0	-3	-2	0
COc1ccc(NC(=S)N2CCN(Cc3cccc(F)c3)CC2)c(OC)c1	-2	-1	5.0*	-2	0	0
COC(=O)CNC(=O)CN1C(=O)N(c2ccccc2)C(N(O)C(=O)Nc2ccccc2)C1(C)C (stereo not drawn)	-1	0	-1	-2	0	0
CCN(CC)c1nc2c(s1)C(=O)CC(C)(C)C2	-1	4	0	2	0	1
Cn1c(=O)[nH]c(=O)c2c1nc(Br)n2C/C=N/NC(=O)c1ccccc1	0	6	4.6*	4	0	1
COc1ccnc(CS(=O)c2nc3cc(C(O)(F)F)ccc3[nH]2)c1OC (stereo not drawn)	0	3	0	0	6.1*	0
COC(=O)c1sc(NC(=S)NC(=O)c2cccc(Br)c2)nc1C	0	4	4.6*	3	4	0
O=C(NC(=S)NNC(=O)[C@H]1C[C@@H]1c1ccccc1)c1cccc(F)c1	1.4*	0	-1	-2	1	1
COc1ccc2nc(/C(C#N)=C\c3ccc(C(=O)O)cc3)[nH]c2c1	0	13*	0	7	4	2
CC(C)n1c(O)c(N=NC(=O)Cc2csc(N3CCOCC3)n2)c2ccccc21	-2	-2	0	-2	0	-1
COc1ccccc1NC(=O)C(=O)N/N=C/c1cccs1	-1	8	1	5	6.2*	1
Cc1ccccc1OCC(=O)Nc1ccc(N2CCN(C(=O)c3ccco3)CC2)cc1	-1	-5	-2	-2	-3	-1
SMILES	ssDAF-12 act	hgDAF-12 ag	DAX1 inh-1	SMARCA2 act	hcDAF-12 act	DAX1 inh-2
CCN(CC)S(=O)(=O)c1ccc(C(=O)NC(=S)N2CCN(c3ccccc3O)CC2)cc1	-1	-1	-1	-2	1	-2
CCCn1nnc(NC(=O)c2ccccc2Br)n1	-1	2	1	3	2	1
COCC(=O)Nc1ccc2c(c1)[C@@H]1C[C@H](CC(=O)OC)O[C@H](CO)[C@@H]1O2	-1	0	4.6*	-3	-2	0
COc1cccc(-c2cc(C(=O)Nc3cccc(O)c3)no2)c1	0	11*	-2	4	5	4
COc1cc(C2C3=C(CC(C)(C)CC3=O)N(C)C3=C2C(=O)CC(C)(C)C3)cc(Br)c1O	-1	-2	-1	-1	2	-1
Cc1ccc(NC(=O)c2ccc3nc[nH]c3c2)cc1C	0	9	2	5	5.9*	3
COc1cccc(N2CCN(CC(=O)NCc3ccccc3C)CC2)c1	-1	0	.	-5	0	-1
CC(OC(=O)c1nccnc1N)C(=O)Nc1ccc(S(=O)(=O)N2CCCC2)cc1 (stereo not drawn)	-1	-1	4.6*	-2	-1	1
COc1ccc(-c2[nH]ncc2CN2CCCO2)cc1F	-2	1	1	-1	-1	0
Cc1cccc(-c2nnc(NC(=O)c3cccs3)s2)c1	-1	-1	4.3*	-3	-1	0
COc1ccc(S(=O)(=O)c2ccc(OC)cc2)cc1	-1	-1	0	-2	0	-1
COC(=O)[C@]12C[C@H](CC(=O)N3CCCCC3)C(=O)N(Cc3cccc4ccccc34)C1=C[C@H](C(C)(C)C)O[C@@H]2C	0	-2	.	-2	1	-2
COCC(=O)Nc1nc(-c2ccc(-c3ccccc3)cc2)cs1	-1	3	2	0	0	0
c1ccc2[nH]c(N3CCOCC3)nc2c1	-1	-1	0	-1	0	2
CC(C)CC(=O)N/C(N)=N/c1nc2ccccc2o1	-1	9	5.3*	4	3	2
COc1ccccc1C(=O)NNC(=O)C(=O)NC1CCCCC1	1	3	0	1	3	0
CC(C)C(=O)NCc1cc(-c2ccccc2)no1	0	1	2	-5	-1	1
Cc1ccc(CNc2ccc3c(c2)ncn3C(C)C)cc1	-1	7	6.2*	-1	1	2
Cc1ccc(NC(=S)NC2CCN(Cc3ccccc3)CC2)cc1C	-1	0	0	-2	-1	0
CCc1nc2c(oc3ccccc32)c(=O)[nH]1	-1	3	0	2	1	1
CCOc1ccc2nc(NC(=O)/C=C/c3ccc4c(c3)OCO4)sc2c1	-1	0	-1	-1	-1	0
CCOC(=O)[C@]12CCCC=C1N(Cc1ccc(OC)cc1)C(=O)[C@@H]2CC(=O)N1CCN(C(=O)C2CC2)CC1	1.8*	-1	.	-2	-1	-2
Cc1nc(N)sc1C(=O)N/N=C/c1ccc([N+](=O)[O-])cc1	-1	0	.	2	4	0
O=C(NC1=NCCS1)c1cc(-c2ccc(-c3ccccc3)cc2)nc2ccccc12	0.9*	5	0	4	1	2
